HMGR II inh: inhibitors of E. faecalis class II HMGR, primary screen, biochemical, Enterococcus faecalis. purified E. faecalis HMGR, NADPH absorbance 340 nm kinetic. inhibition, % at 10 µM. HMG-CoA reductase (Enterococcus faecalis, mvaE). AID 1066, 2008. actives 0.41% (n = 190,000);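 active means inhibition above a set limit, the median over all tested compounds plus 3 SD, cut at about 9.5% in these data; inconclusive means no clear call, values can overlap the other calls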;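 further: enzyme runs in reverse so mevalonate oxidation gives rising NADPH absorbance; 0% = complete reaction with DMSO and 100% = background rate lacking mevalonate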
eIF4H inh: human eIF4H binding inhibitors, primary screen, translation initiation inhibitor project, biochemical, uHTS, fluorescence polarization; eIF4H fluorescence polarization binding assay; actives 0.94% (n = 290,000); inhibition, % at 35 µM; Eukaryotic translation initiation factor 4H (Homo sapiens), Q15056;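 further: calls also rest on retests at 20 µM and on dose response follow-up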
PHOSPHO1 inh: PubChem AID 1565. recombinant PHOSPHO1, absorbance phosphatase assay. inhibition, % at 13.3 µM. actives 1.1% (n = 290,000); in the data active means inhibition above about 60%
MLLE-PAM2 inh: inhibitors of PABP1 MLLE–PAM2 peptide binding, primary screen, biochemical, fluorescence polarization, FITC-PAM2, GST-MLLE | Polyadenylate-binding protein 1 (Homo sapiens), P11940 | inhibition, % at 20 µM | actives 0.36% (n = 360,000); in the data active means inhibition above about 35%, passing the limit was not always enough;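 further: plate controls were DMSO wells with GST-MLLE for no effect and wells lacking GST-MLLE protein for full effect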
Target sequence (P11940 whole entry, looked up): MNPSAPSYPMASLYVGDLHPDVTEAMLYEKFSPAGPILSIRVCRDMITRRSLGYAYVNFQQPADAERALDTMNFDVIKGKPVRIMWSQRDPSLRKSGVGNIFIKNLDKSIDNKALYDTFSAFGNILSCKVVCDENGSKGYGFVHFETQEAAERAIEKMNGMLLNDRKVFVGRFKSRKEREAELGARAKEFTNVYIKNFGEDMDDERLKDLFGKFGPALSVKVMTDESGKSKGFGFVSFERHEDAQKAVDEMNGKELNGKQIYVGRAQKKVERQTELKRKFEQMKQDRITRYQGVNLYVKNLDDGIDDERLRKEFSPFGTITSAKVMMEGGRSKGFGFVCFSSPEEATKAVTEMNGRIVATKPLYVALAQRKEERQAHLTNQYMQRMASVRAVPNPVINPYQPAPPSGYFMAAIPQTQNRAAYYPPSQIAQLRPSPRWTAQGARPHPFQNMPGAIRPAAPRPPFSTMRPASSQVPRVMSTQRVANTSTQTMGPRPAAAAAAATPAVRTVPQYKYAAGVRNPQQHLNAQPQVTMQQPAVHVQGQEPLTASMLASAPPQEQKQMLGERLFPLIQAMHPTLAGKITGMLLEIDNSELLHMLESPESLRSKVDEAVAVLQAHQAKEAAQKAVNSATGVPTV
PABP polyA inh: PABP poly(A) RNA binding inhibitors, primary screen, biochemical, fluorescence polarization, uHTS; Polyadenylate-binding protein 1 (Homo sapiens), P11940; calls only at 35 µM; actives 1% (n = 290,000); AID 2014, 2009;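 further: calls also rest on retests at 20 µM and on dose response follow-up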
* marks the source's active call; other numbers are inactive results. Shown are actives, neighbours in structure and some others; about 2.4% of the full set was active somewhere. Unless noted, how the calls were made is not given here.

For COc1cccc(/C=N/NC(=O)c2ccncc2)c1OC(=O)c1ccc(Br)cc1 the results were eIF4H inh inconclusive, PHOSPHO1 inh -20, MLLE-PAM2 inh 59* and PABP polyA inh inconclusive.
CCC(=O)N/N=C/c1ccc(OS(=O)(=O)c2ccccc2)cc1 was read as HMGR II inh -2, eIF4H inh 1, PHOSPHO1 inh -7, MLLE-PAM2 inh -2 and PABP polyA inh inactive.
Cc1ccc2cc(C)c3nnc(SCC(=O)c4cccs4)n3c2c1C was read as HMGR II inh 0, eIF4H inh 96*, PHOSPHO1 inh -13, MLLE-PAM2 inh 4 and PABP polyA inh active.
For Nc1ncnc(N2CCOCC2)c1N the results were HMGR II inh -8, eIF4H inh 87*, PHOSPHO1 inh -3, MLLE-PAM2 inh -1 and PABP polyA inh active.
Screening Fc1ccc(N=c2ssnc2Cl)c(F)c1 returned HMGR II inh -1, eIF4H inh -6, PHOSPHO1 inh 37, MLLE-PAM2 inh 15 and PABP polyA inh inactive.
Cc1c(C(=O)OCC[N+]2(C)CCCCC2)oc2ccccc12 was read as HMGR II inh 6, eIF4H inh 4, PHOSPHO1 inh 20, MLLE-PAM2 inh -103 and PABP polyA inh active.
For COc1cc(S(=O)(=O)NCC(c2ccco2)N2CCCCC2)ccc1NC(C)=O (stereo not given) the results were MLLE-PAM2 inh -2.
COc1ccc(NC(=O)COC(=O)CCNS(=O)(=O)c2ccccc2)cc1OC was read as HMGR II inh 7, eIF4H inh active, PHOSPHO1 inh 20, MLLE-PAM2 inh -19 and PABP polyA inh active.
Cc1ccc(C(=O)NNC(=S)Nc2cccc3ccccc23)s1 was read as HMGR II inh 0, eIF4H inh 11, PHOSPHO1 inh 86*, MLLE-PAM2 inh 11 and PABP polyA inh inactive.
For COc1ccc(N2C(=O)C(Cl)=C(Nc3ccccc3O)C2=O)cc1 the results were HMGR II inh -1, eIF4H inh -2, PHOSPHO1 inh 70*, MLLE-PAM2 inh -29 and PABP polyA inh inactive.
CCn1c(SCC(=O)c2[nH]c(C)c(C(C)=O)c2C)nnc1-c1ccccc1 was read as HMGR II inh -6, eIF4H inh -5, PHOSPHO1 inh 75*, MLLE-PAM2 inh -8 and PABP polyA inh inactive.
`O=C(NC(=S)NCCC1=CCCCC1)c1ccccc1Br` gave HMGR II inh -7, eIF4H inh 8, PHOSPHO1 inh 28, MLLE-PAM2 inh 45* and PABP polyA inh inactive.
`Cc1cc(-c2n[nH]c(=S)n2-c2ccccc2C)cs1` gave HMGR II inh -5, eIF4H inh active, PHOSPHO1 inh -26, MLLE-PAM2 inh -6 and PABP polyA inh inactive.
Screening Nc1cc(OCC(F)(F)F)cc([N+](=O)[O-])c1 returned HMGR II inh -2, eIF4H inh 8, PHOSPHO1 inh -13, MLLE-PAM2 inh -4 and PABP polyA inh inactive.
For CCOC(=O)c1c(/N=C/c2cccc([N+](=O)[O-])c2O)sc(C)c1C the results were HMGR II inh -7, eIF4H inh 21, PHOSPHO1 inh -32, MLLE-PAM2 inh 51* and PABP polyA inh inactive.
COc1ccc(/C=C/C(=O)OCC(=O)Nc2cc(S(=O)(=O)N(C)C)ccc2Cl)cc1 was read as HMGR II inh -6, eIF4H inh 0, PHOSPHO1 inh 20, MLLE-PAM2 inh -11 and PABP polyA inh inactive.
Screening Cc1nc2nc(C)n(-c3ccccc3)c2s1 returned HMGR II inh 5, eIF4H inh 5, PHOSPHO1 inh 71*, MLLE-PAM2 inh -92 and PABP polyA inh inactive.
Screening COc1ccc(NC(=S)Nc2cccc(Cl)c2)cc1OC returned HMGR II inh -3, eIF4H inh 4, PHOSPHO1 inh -46, MLLE-PAM2 inh 37* and PABP polyA inh inactive.
Screening C[C@H]1CN([C@@H](C)CO)C(=O)CCCn2nncc2CO[C@@H]1CN(C)C(=O)c1ccc2ccn(C)c2c1 returned MLLE-PAM2 inh 8.
Screening Cc1onc(-c2c(F)cccc2Cl)c1C(=O)N=C(N)N1CCCC1 returned eIF4H inh 12, PHOSPHO1 inh 17, MLLE-PAM2 inh -7 and PABP polyA inh inactive.
For O=C(NCc1cccnc1)C(=O)NCC1OCCCN1S(=O)(=O)c1cc(F)ccc1F (stereo not given) the results were MLLE-PAM2 inh 7.
For Cc1ccccc1C1C(C#N)=C2NC(=O)c3c(sc4c3CCCCC4)N2C2=C1C(=O)CC(C)(C)C2 (stereo not given) the results were HMGR II inh 5, eIF4H inh 47, PHOSPHO1 inh 28 and PABP polyA inh inactive.
`CC1(C)Nc2ccc(O)cc2-c2c1ssc2=S` gave HMGR II inh 3, eIF4H inh 80, PHOSPHO1 inh 21, MLLE-PAM2 inh 17 and PABP polyA inh active.
Nc1nnc(CC(=O)N/N=C/c2ccc(-c3cccc(C(=O)O)c3)o2)s1 was read as eIF4H inh 76*, PHOSPHO1 inh 23, MLLE-PAM2 inh 0 and PABP polyA inh inactive.
For Cc1nnc(NC(=O)c2c(-c3ccccc3Cl)noc2C)s1 the results were HMGR II inh 4, eIF4H inh -2, PHOSPHO1 inh 60*, MLLE-PAM2 inh 12 and PABP polyA inh inactive.
`Cc1ccc(NC(=O)CC2SCCNC2=O)cc1Cl` (stereo not given) gave HMGR II inh -5, eIF4H inh -7, PHOSPHO1 inh -14, MLLE-PAM2 inh -5 and PABP polyA inh inactive.
CC1(C)CC(=O)C2=C(C1)Nc1[nH]c(=S)[nH]c(=O)c1C2c1ccccc1 (stereo not given) was read as HMGR II inh -2, eIF4H inh 2, PHOSPHO1 inh 96*, MLLE-PAM2 inh 28 and PABP polyA inh inactive.
`O=C1NN(c2ccccc2)C(=O)C1=Cc1ccccc1O` gave MLLE-PAM2 inh 25.
Screening Cc1ccc(NC2=C(NC(=O)c3ccccc3)C(=O)c3ccccc3C2=O)cc1Cl returned HMGR II inh -2, eIF4H inh -6, PHOSPHO1 inh -2, MLLE-PAM2 inh 46* and PABP polyA inh inactive.
Cc1ccc(-c2nc(Nc3cccc(O)c3)c3ccccc3n2)cc1 was read as eIF4H inh -1, PHOSPHO1 inh 20, MLLE-PAM2 inh 8 and PABP polyA inh inactive.
`O=C(Cc1ccccc1)NNC(=S)NC(=O)c1cccs1` gave eIF4H inh 4, PHOSPHO1 inh 86*, MLLE-PAM2 inh 17 and PABP polyA inh inactive.
Screening CCC(=O)NNC(=S)NC(=O)c1ccc(C)cc1 returned HMGR II inh 4, eIF4H inh 0, PHOSPHO1 inh 37, MLLE-PAM2 inh 3 and PABP polyA inh inactive.

Screening data deposited in PubChem BioAssay by several laboratories.
